Assay outcomes as filed in PubChem BioAssay.
ELG1 genotoxic – inducers of genotoxicity in HEK293T ELG1-luciferase cells; AID 504466; Potency, µM (highest dose often 46 µM), for the others: top-dose activity change, positive = activation, actives largely listed as activators; HEK293T ELG1-luciferase reporter, luminescence, 16 h; hit rate 1.3% among 330,000; note: % of control where 0% means no effect; nearly all actives have a fitted effect of over 60% in size
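Screening used a luciferase reporter fused to human ELG1 in HEK293T cells. Luminescence was read on a CCD plate imager after 16 hr exposure and 30 min ONE-Glo incubation.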
uPA generation – inhibitors of cell surface uPA generation. cell surface uPA generation assay, qHTS. Potency, µM (doses to about 38.3 µM), for inactives: at the highest dose activity change, negative = inhibition, actives largely listed as inhibitors. hit rate 0.31% among 330,000. AID 540303; active = well fitted inhibition curve with a large enough effect; inconclusive = small, poorly fitted or top-dose-only effect; inactive = no such curve, though single readings can be large or run the other way; tested in mouse RAW 264.7 cells; note: % is set by controls: 0 for no effect and ±100 for the full control effect; nearly all actives have a fitted effect of over 55% in size
NPC1 promoter act – NPC1 promoter activation | Huh7 NPC1 promoter luciferase reporter, 24 h | Potency, µM (titrated, usually from 9.22 µM), without a hit: at the highest dose activation, hits mostly activators | hit rate 2.4% among 320,000; note: % of control where 0% means no effect; nearly all actives have a fitted effect of over 60% in size
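In 1536-well qHTS, Huh7 cells harboring an NPC1 promoter–luciferase construct received compound for 24 h; activation was quantified by luminescence following luciferase reagent addition.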
FLuc counter – firefly luciferase modulation, counter-screen for miR-21 project. P08659. purified FLuc, Km substrates, luminescence inhibition. Potency, µM (top dose mostly 57.5 µM), for inactives: top-dose activity change, negative = inhibition, most hits filed as inhibitors. hit rate 6.9% among 360,000. AID 588342;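 note: plate controls were vehicle for no effect and reference inhibitor for full effect; nearly all actives have a fitted effect of over 55% in size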
Target sequence (P08659 whole entry, looked up): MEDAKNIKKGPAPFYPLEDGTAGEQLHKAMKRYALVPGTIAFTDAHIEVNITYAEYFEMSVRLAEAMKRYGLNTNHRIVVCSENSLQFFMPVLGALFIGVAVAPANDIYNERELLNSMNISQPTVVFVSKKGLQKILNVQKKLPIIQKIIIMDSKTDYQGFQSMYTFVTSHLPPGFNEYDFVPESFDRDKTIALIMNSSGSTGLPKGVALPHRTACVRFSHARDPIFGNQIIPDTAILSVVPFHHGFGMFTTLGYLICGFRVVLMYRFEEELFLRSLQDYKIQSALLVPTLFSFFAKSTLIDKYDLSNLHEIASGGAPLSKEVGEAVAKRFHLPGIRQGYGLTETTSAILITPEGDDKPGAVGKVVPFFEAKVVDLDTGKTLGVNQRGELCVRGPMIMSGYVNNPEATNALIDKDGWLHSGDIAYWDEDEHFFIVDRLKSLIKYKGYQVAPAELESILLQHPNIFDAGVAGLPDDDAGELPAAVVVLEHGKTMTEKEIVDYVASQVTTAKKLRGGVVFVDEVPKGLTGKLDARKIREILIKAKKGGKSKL
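Purified P. pyralis luciferase (10nM final) with 10uM D-luciferin and 10uM ATP (Km levels) in 50mM Tris acetate pH 7.5, 10mM Mg acetate, 0.01% Tween-20, 0.05% BSA; qHTS 6-point titration, ~60 µM downward; luminescence read.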
SMN2 splice enh – SMN2 splice variant enhancement | Potency, µM (titrated, usually from 46.1 µM), inactives show top-dose activity change, positive = activation, actives largely listed as activators | HEK293 SMN2-luciferase splicing reporter, luminescence, 30-36 h | hit rate 2.8% among 210,000; note: % of control where 0% means no effect; nearly all actives have a fitted effect of over 55% in size
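HEK293 cells carry an SMN2 […]–luciferase reporter in which exon 7 inclusion puts luciferase in frame. Cells were plated 10-12 h before compound addition, then incubated 30-36 h at 37C. ONE-Glo luminescence was read; sodium butyrate at 4.5 mM final served as control.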
Rab9 prom act – Rab9 promoter activation | Huh7 Rab9 promoter-luciferase reporter, luminescence, 24 h | Potency, µM (titrated, usually from 9.22 µM), without a hit: at the highest dose activation, negative = inhibition, actives largely listed as activators | hit rate 2.8% among 320,000 | AID 485297; note: % of control where 0% means no effect; nearly all actives have a fitted effect of over 60% in size
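Luciferase signal after 10 min detection reagent at ambient indicates Rab9 promoter upregulation; stably transfected Huh7 cells were treated 24 h with compound in DMSO at 37 °C, 5% CO2.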
* marks the source's active call; other numbers are inactive results; u = inconclusive; x = no result shown; [ ] = dose if it differs, or a comment. Sampled rows, rich in hits. Any-hit rate of the full collection: about 7.3%. Unless noted, calls come from the whole dose curve; as a rule, active = well fitted curve in the direction sought with a large enough effect; inconclusive = small, poorly fitted or top-dose-only effect, or another doubt; inactive = no such curve, though single readings can be large; an effect the other way counts as inactive or inconclusive. Potency is the fitted concentration of half-maximal effect.

SMILES	ELG1 genotoxic	uPA generation	NPC1 promoter act	FLuc counter	SMN2 splice enh	Rab9 prom act
CC(C)=CCN1CCN(Cc2cnc(C)s2)CC1CCO (stereo not drawn)	u	2%	1.6µM*	6.7µM*	x	0.79µM*
Fc1ccc(-c2noc3ncnc(NCCc4ccccc4)c23)cc1	x	x	x	-17%	x	x
Cc1ccc(NC(=O)/C(C#N)=C/c2ccc(C)o2)cc1	x	x	x	1.9µM*	7.1µM*	x
CCOC(=O)c1cnn(-c2ccc(C(F)(F)F)cn2)c1N	u	4%	u	11µM*	u	u
COc1cc(-c2nnc(SCC(=O)Nc3ccc(F)c(Cl)c3)o2)cc(OC)c1OC	x	x	x	-1%	x	x
Cc1ccc(-n2c(C)cc(C(=O)COC(=O)c3ccc[nH]c3=O)c2C)cc1C	u	-10%	u	6µM*	7.1µM*	u
O=C(Nc1ccccc1)C1=C[C@@H](c2ccc3c(c2)OCO3)C[C@@H](OCCCCO)O1	x	10%	x	x	x	x
COc1ccc(C(=O)Nc2cccc(NC(=O)c3ccc(OC)c(OC)c3)n2)cc1OC	-3%	17%	2%	8.5µM*	x	7%
C[C@@H]1CC=C[C@H]2[C@H]1C(=O)N(Cc1ccccc1)[C@H]2c1ccc(-c2ccc(F)cc2)cc1F	-5%	-5%	-9%	3%	x	-7%
CC(C)(C)c1ccc(-c2nc3cc(N)ccc3o2)cc1	1.3µM*	-11%	0.32µM*	0.43µM*	x	0.63µM*
O=C(NCc1ccccc1Br)c1ccc2nc(N3CCCCC3)sc2c1	x	x	x	u	9%	x
Cc1ccc(Cl)cc1NC(=O)Cn1c(=O)n(CCC(=O)NCc2ccc3c(c2)OCO3)c(=O)c2sccc21	x	x	x	-7%	-9%	x
CCC(=O)Nc1ccc(C(=O)Cn2nc(C(=O)O)c3ccccc3c2=O)cc1	1%	x	-3%	-14%	27%	-2%
Cc1ccc(C(=O)c2cc3ccccc3o2)cc1C	16µM*	-5%	2.2µM*	4.8µM*	u	3.5µM*
Cc1sc2ncnc(N/N=C/c3cccc(O)c3)c2c1C	u	5%	2%	11µM*	u	-4%
CCCOc1ccc(C(=O)Nc2ccc(Cl)cn2)cc1	u	-6%	0.71µM*	0.85µM*	u	0.5µM*
CC(C)(C)c1ccc(/C=C/C(=O)N2CCOCC2)cc1	u	1%	u	11µM*	3.2µM*	u
CC(C)Oc1ccc(C(=O)NC2=NCCS2)cc1	u	-15%	0.71µM*	6µM*	2.5µM*	0.45µM*
O=C(Nc1ccc(CN2CCOCC2)cc1)c1cccc(F)c1	16µM*	x	2.8µM*	9.5µM*	13µM*	2.8µM*
Cc1ccccc1-n1sc2cc(F)ccc2c1=O	-10%	-1%	10%	11µM*	-48%	5%
O=C(Nc1cccnc1)c1cc(-c2ccc(Br)cc2)nc2ccccc12	0%	-4%	0%	17µM*	x	0%
O=C(Nc1nonc1-c1ccc(Br)cc1)c1ccco1	x	x	x	-1%	x	x
Nn1c(SCC(=O)Nc2nccs2)nnc1-c1ccccn1	-4%	0%	2%	1%	x	2%
NC(=O)C1=C[C@H](c2ccc3c(c2)OCO3)C[C@H](OCc2ccc(CO)cc2)O1	u	14%	u	15µM*	x	u
COc1ccc(NC(=S)N2CCN(C)CC2)cc1	x	-4%	x	x	x	x
SMILES	ELG1 genotoxic	uPA generation	NPC1 promoter act	FLuc counter	SMN2 splice enh	Rab9 prom act
Fc1ccc(NC(=S)Nc2nccs2)cc1	6%	u	u	21µM*	u	3.5µM*
CCOC(=O)c1noc2nc(C)n(Cc3cccc(C#N)c3)c(=O)c12	x	x	x	-3%	x	x
COc1ccc(-c2csc(Nc3cc(C)ccn3)n2)cc1C	2%	19%	21%	8.5µM*	x	u
COc1ccc(-c2noc(CN(C(=O)C(C)Oc3ccc(C)cc3)C(C)C)n2)cc1 (stereo not drawn)	x	x	x	1%	-18%	x
O=C(Nc1ccc(NC(=O)c2cccs2)cc1)c1ccc2c(c1)OCCO2	u	14%	-4%	-7%	x	-16%
Cc1ccc(C(=O)Nc2cnc3ccccn3c2=O)cc1	4.6µM*	x	2.2µM*	17µM*	11µM*	1.6µM*
c1ccc2sc(NN=C3CCCCCC3)nc2c1	0.46µM*	-15%	0.35µM*	0.34µM*	4.5µM*	0.22µM*
O=C(c1csnn1)N1CCC2(CCCN(c3ccccn3)C2)CC1	x	x	x	x	-2%	x
O=C(c1cccs1)N1CCC(c2ccccc2)C1 (stereo not drawn)	18µM*	-3%	3.2µM*	21µM*	16µM*	2.8µM*
Cc1ccc(OCC(=O)Nc2ccncc2)cc1	5%	3%	0%	13µM*	x	0%
O=C(CCCc1ccccc1)c1ccc2c(c1)OCCO2	u	-38%	-28%	0.076µM*	-41%	-21%
O=C(CCCOc1ccc(Cl)cc1)N1CCCCC1	21µM*	-1%	27%	-26%	x	3.5µM*
C/C(=N\NC(=O)c1c[nH]c2ccccc12)c1ccco1	7.9µM*	u	5.6µM*	12µM*	14µM*	4µM*
CN(CC(=O)Nc1cccc(F)c1)C(=O)CCc1nc2ccccc2c(=O)[nH]1	0%	0%	-3%	3%	x	1%
CC1CCCN(C(=O)CSc2c3c(nc4cc(Cl)ccc24)CCCC3)C1 (stereo not drawn)	x	x	x	-15%	-18%	x
Cc1sc2ncnc(SCC(=O)N3CCCC(C(F)(F)F)C3)c2c1C (stereo not drawn)	-4%	4%	-2%	-1%	x	-4%
Cc1ccc(C(=O)NC(=S)NCC2CCCO2)cc1Br (stereo not drawn)	16%	-12%	23%	19µM*	20µM*	29%
CC(C)(C)c1ccc(C(=O)NC(=S)N2CCCCCC2)cc1	-9%	-25%	-2%	u	x	-9%
Cc1ccc2nc(-c3ccccc3F)c(Nc3ccc(Cl)cc3)n2c1	x	x	x	-17%	-19%	x
